# Shown are actives, neighbours in structure and some others; about 0.94% of the full set was active somewhere.
# MMP-13 inhibitor: MMP13 (human) collagenase inhibition | 0.07% of 65,000 active | inhibition, % at 4 µM | AID 570 | MMP-13 fTHP FRET cleavage, Mca fluorescence | P45452;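 active = inhibition above the mean of compound-free control plate wells plus 3 SD, cut at about 14% in these data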;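 note: 0% = DMSO wells and 100% = wells with reference MMP-13 inhibitor after basal subtraction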
# SKBR3 24h inh: SK-BR-3 proliferation inhibitors; SK-BR-3 viability, CellTiter-Glo ATP luminescence, 24 h; hits give low values; viability, % at 10 µM; 0.47% of 41,000 active; AID 847;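 active = viability at or below the median of all test compounds minus 3 SD, in both replicates if run twice, cut at about 45% in these data; inconclusive = duplicate replicates that disagree with each other; inactive = viability above that cutoff in every replicate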;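 note: 100% = median untreated cell wells and 0% = median positive control drug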
# Her2 expr inh: Her2 kinase expression inhibition | P04626 | SKBR-3 HER2 protein level, AlphaScreen, 18-24 h; hits give low values | AID 645 | HER2 level % of control, % at 10 µM | 0.69% of 65,000 active;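 active = HER2 level under 5% of the carrier-only control; inconclusive = no clear call, values can overlap the other calls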;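 note: 100% = DMSO carrier and 0% = 500 nM PU-H71 HSP90 inhibitor; lower value means stronger loss of Her2 protein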
# * hit, by the source's call; ? = inconclusive; . = not tested or not shown.
SMILES,MMP-13 inhibitor,SKBR3 24h inh,Her2 expr inh
COc1ccccc1CN(Cc1ccco1)S(=O)(=O)c1ccc(-n2cnnn2)c(OC)c1,0,98,93
CC(=O)c1cccc(NC(=O)Nc2ccc(C(=O)N3CCOCC3)cc2)c1,7,89,148
Cn1nnnc1Sc1ncnc2scc(-c3ccccc3)c12,-5,.,0.6*
CCN(CC)c1ccc(NC(=O)CN2C(=O)CSc3ncccc32)c(C)c1,-12,.,101
O=C(COc1ccc(OCc2ccccc2)cc1)NC1CCOC1=O (stereo unspecified),-2,.,100
COc1cc(/C=C(/C#N)c2ccc(F)cc2)ccc1OCc1ccc(C(=O)O)o1,6,119,84
COC(=O)c1cc(Nc2ncnc3c2cnn3-c2ccccc2)cc(C(=O)OC)c1,5,.,32
CCN(CC(=O)NC1CCCCCC1)S(=O)(=O)c1ccccc1,6,94,-28*
CC(C)(C)c1cc(C(c2cccnc2)N2CCN(CCO)CC2)cc(C(C)(C)C)c1O (stereo unspecified),1,.,-15*
COc1ccc(-c2[nH]ncc2-c2ccc3c(c2)OCCO3)c(O)c1,-5,97,33
COc1cccc(-c2nnc(SCC(=O)N(C(C)C)C(C)C)o2)c1,4,84,73
O=c1c2ccccc2c(C=NCCO)c(O)n1-c1ccccc1,15*,92,78
[O-][N+]1=c2ccc(Nc3ccccc3)cc2=NC12CCCCC2,3,46,-17*
Cc1ccc(-n2nc(C)c3c2OC(N)=C(C#N)C3c2ccc(F)cc2)cc1 (stereo unspecified),0,104,-28*
COC(=O)c1cc(NC(=O)c2c(Cl)nc3sccn23)cc(C(=O)OC)c1,-8,26*,20
Nc1nnc(CCN2C(=O)CSC2=O)s1,6,40*,102
Cc1cc(Cl)ccc1NC(=O)CSc1nnc(-c2ccncc2)n1Cc1ccco1,-1,39*,102
O=C(NCc1cccnc1)c1cc(-c2cccs2)on1,2,76,69
CC(C)CCn1c(SCC(N)=O)nc2c1c(=O)n(C)c(=O)n2C,1,.,82
N#Cc1cc2cc3c(cc2nc1N1CCOCC1)OCO3,-195,88,97
CCn1c(=O)c(C(=O)Nc2nc3ccccc3[nH]2)c(O)c2ccccc21,0,.,0.9*
O=C(OCCN1C(=O)c2ccccc2C1=O)C1CCN(S(=O)(=O)c2cccs2)CC1,-1,92,186
CCN(CC(=O)NC1CCCC1)S(=O)(=O)c1ccc(C)cc1,3,.,75
COc1ccc(Nc2cc(C)nc3ncnn23)c(OC)c1,-15,.,104
O=S(=O)(c1ccc(Oc2ccc(S(=O)(=O)N3CCOCC3)cc2)cc1)N1CCOCC1,0,112,63
SMILES,MMP-13 inhibitor,SKBR3 24h inh,Her2 expr inh
CC12CCC(C(=O)NCc3ccc4c(c3)OCO4)(OC1=O)C2(C)C (stereo unspecified),3,89,110
COc1cccc(NC(=O)N2CCC(C(N)=O)(N3CCCCC3)CC2)c1,0,40*,50
COC(=O)c1ccc(Cl)c(NS(=O)(=O)c2ccc3c(c2)OCCO3)c1,-7,90,.
CCc1nnc(NC(=O)c2ccncc2)s1,1,75,97
Cc1cccc(N2CCN(c3nc4ccc(Cl)cc4n4cnnc34)CC2)c1C,-2,.,30
O=C(Nc1nccs1)C12CC3CC(C1)CC(C(=O)Nc1nccs1)(C3)C2,5,70,63
COC(=O)c1ccc(CSc2nc3c(cnn3-c3ccc(C)c(C)c3)c(=O)[nH]2)o1,-2,.,128
CC1(C)CC(=O)C2(CC3=C(CC(C)(C)CC3=O)O2)C(=O)C1,7,90,-33*
CN1CCc2c(n(CC(O)CN3C(=O)c4ccccc4S3(=O)=O)c3ccccc23)C1=O (stereo unspecified),3,112,95
CC1(C)CC(=O)c2cc(C(=O)N3CCCCC3)c(=O)n(-c3ccc(Cl)cc3)c2C1,3,.,92
Cn1nnnc1SCC(=O)Nc1ccccc1Cl,2,.,124
CCCCn1c(SCc2c(C)noc2C)nc2cc(S(N)(=O)=O)ccc21,-5,.,-21*
N#CC1=C2SCN(c3ccccc3)CN2C(=O)CC1c1cccs1 (stereo unspecified),0,92,-20*
Cn1nc(-c2ccc(OCC(=O)NCC3CCCO3)cc2)c2ccccc2c1=O (stereo unspecified),-1,91,99
CN(C)c1nc(N)nc(CSc2nc3cc(Cl)ccc3o2)n1,3,88,.
Cc1c(C(=O)NCCN2CCOCC2)oc2ccc(S(=O)(=O)N3CCCCCC3)cc12,0,70,-22*
O=C(Nc1ccccc1NC(=O)NC1CCCCC1)NC1CCCCC1,-1,?,-15*
N=c1sccn1CC(=O)Nc1ccccc1-c1ccccc1,1,33*,110
Nc1nnnn1CC(=O)OCc1cccc(Br)c1,4,95,115
Oc1c(CN2CCc3ccccc3C2)cc(Cl)c2cccnc12,5,.,6
CC(C)(C)NC(=O)CSc1ncnc2c1nnn2Cc1ccccc1Cl,1,158,4.8*
CC(=O)Nc1ccc(S(=O)(=O)c2ccc(N)cc2)cc1,1,162,90
[O-][N+]1=C2CCC/C(=N\O)C2=NC12CCCCC2,0,.,99
O=C1SC(SCc2ccccc2)=N/C1=C\c1ccco1,7,95,75
O=C(NCc1cccnc1)C1c2ccccc2C(=O)N1C1CCCC1 (stereo unspecified),6,.,97
SMILES,MMP-13 inhibitor,SKBR3 24h inh,Her2 expr inh
Cc1onc(-c2ccccc2Cl)c1C(=O)Nc1cccnc1,-2,.,92
CCn1c(=O)c(C(=O)Nn2c(C)nc3ccccc3c2=O)c(O)c2ccccc21,-2,125,53
Cc1ccc(S(=O)(=O)Nc2cccc3ncccc23)s1,0,.,-5.5*
O=C(CCCCCn1c(=S)[nH]c2cc3c(cc2c1=O)OCO3)N1CCN(Cc2ccccc2)CC1,4,.,56
COc1cc2c(cc1NC(=O)COC(=O)C1CC(=O)N(Cc3ccco3)C1)oc1ccccc12 (stereo unspecified),4,.,108
Nc1c(S(=O)(=O)c2ccccc2)c2nc3ccccc3nc2n1/N=C/c1cccc(O)c1,-78,94,-28*
COc1ccc(C)cc1NC(=O)CSc1nnnn1Cc1ccccc1,0,77,95
c1ccc(-c2csc3ncn4nnnc4c23)cc1,-3,89,83
COc1ccc(OC)c(NC2=NC3(CCCC3)N=C(N)N2)c1,-1,89,72
COc1ccc(C2C=C(c3ccc(Br)s3)Nc3ncnn32)cc1OC (stereo unspecified),-6,79,58
O=C(c1n[nH]c(=O)c2ccccc12)N1CCN(c2ccccc2)CC1,2,75,-20*
O=C(Cn1cc(C(F)(F)F)ccc1=O)N1CCN(S(=O)(=O)c2ccccc2)CC1,-3,.,77
CCOC(=O)C1CCN(Cc2nc3ccc(Cl)cc3n2CCO)CC1,-2,.,85
COc1cccc2c(=O)c(C/C=C(/C)Cl)c(C)[nH]c12,-50,89,86
C=CCn1c(COc2ccc(CC)cc2)nnc1SC/C(O)=C(\C#N)c1nc2ccccc2[nH]1,-5,29*,70
Cc1cccc(-n2c(CCCN3C(=O)c4ccccc4C3=O)nc3ccccc3c2=O)n1,2,106,95
Cc1ccc(C(C(=O)NCc2ccco2)N(CCc2ccccc2)C(=O)Cn2nnc3ccccc32)o1 (stereo unspecified),-1,89,101
